High-throughput results deposited in PubChem by National Center for Advancing Translational Sciences (NCATS).
Compounds with a hit are over-represented: about 12% of the library has one in this group of screens.
HP1b binding inh – HP1-beta chromodomain-methylated histone interaction inhibition; hit rate 0.56% among 390,000; AID 540317; AlphaScreen HP1-beta / biotin-H3K9me3 peptide binding; P83916; Potency, µM (titrated, usually from 114 µM), inactives show at the top dose activity change, negative = inhibition, most hits filed as inhibitors; also: nearly all actives have a fitted effect of over 70% in size
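Compound inhibition of the preformed complex between 50 nM HP1-beta and 50 nM biotinylated H3K9me3 peptide was read by AlphaScreen. Buffer was PBS pH 7.4 with 0.01% Tween-20. Incubations ran 30 min at room temperature, with 10 ug/mL donor/acceptor beads.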
Sfp inh – blocks B. subtilis Sfp PPTase activity. Q9F4F7. Potency, µM, for the others: largest response in the series, negative = inhibition, usual class: inhibitors. hit rate 3.5% among 310,000. AID 1490. Biochemical Sfp PPTase activity, qHTS;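 also: the enzyme is Sfp with the accession as filed and its product quenches rhodamine fluorescence; 0% = enzyme reaction without inhibitor and -100% = no enzyme wells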
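Fluorescence-quenching assay: 15 nM Sfp-PPTase preincubated 15 min at room temperature with compound, then 5 uM rhodamine-CoA and 12.5 uM BHQ-2-labelled YbbR peptide added. Fluorescence (ex 525/em 598 nm) read at start and after 30 min; difference gives rate.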
G9a block – G9a (human) methyltransferase inhibition. G9a H3K9 monomethylation, AlphaScreen, 2 h. Potency, µM (titrated, usually from 102 µM), for inactives: at the top dose activity, negative = inhibition, actives largely listed as inhibitors. hit rate 8.8% among 350,000; also: % is scaled to controls: 0 for no effect and ±100 for the full control effect; nearly all actives have a fitted effect of over 75% in size
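Compounds were preincubated with 20 nM G9a for 15 min, after which biotinylated H3K9 peptide (500 nM) and SAM (20 uM) started a 2 h room-temperature reaction. Monomethylated product was quantified by antibody-based AlphaScreen chemiluminescence.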
JMJD2A Tudor inh – blocks the human JMJD2A Tudor domain; AlphaScreen JMJD2A-Tudor / H3K4me3 peptide binding; Potency, µM (titrated, usually from 114 µM), without a hit: top-dose activity change, negative = inhibition, usual class: inhibitors; hit rate 4.4% among 390,000; also: % is scaled to controls: 0 for no effect and ±100 for the full control effect; nearly all actives have a fitted effect of over 50% in size
BAZ2B block – blocks human BAZ2B | Q9UIF8 | AlphaScreen BAZ2B-H3K14Ac peptide displacement | Potency, µM (doses to about 114 µM), inactives show top-dose activity change, negative = inhibition, usual class: inhibitors | hit rate 4.4% among 360,000 | AID 504333; also: % is scaled to controls: 0 for no effect and ±100 for the full control effect; nearly all actives have a fitted effect of over 60% in size
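In this displacement format the biotinylated H3(5-23) peptide acetylated at Lys14 serves as ligand at 50 nM, with BAZ2B at 50 nM in PBS pH 7.4 containing 0.01% Tween-20. Donor and acceptor beads are 10 ug/mL final.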
L3MBTL1 block – L3MBTL1 (human) inhibition. Q9Y468. AlphaScreen L3MBTL1–H3K9me1 peptide binding. Potency, µM (highest dose often 57.1 µM), for inactives: at the highest dose activity, negative = inhibition, actives largely listed as inhibitors. hit rate 0.66% among 230,000. AID 485360; also: % is scaled to controls: 0 for no effect and ±100 for the full control effect; nearly all actives have a fitted effect of over 60% in size
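L3MBTL1 (50 nM) pre-complexed 30 min with biotinylated H3(1-15)K9me1 peptide (75 nM), then compounds added for 30 min at room temperature; AlphaScreen streptavidin donor/nickel chelate acceptor beads (10 ug/mL final) read after 30 min dark incubation.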
* hit, by the source's call; u = inconclusive; x = not tested or not shown; [ ] = dose if it differs, or a comment. Calls follow the shape of the dose curve; as a rule, active = well fitted curve in the direction sought with a large enough effect; inconclusive = small, poorly fitted or top-dose-only effect, or another doubt; inactive = no such curve, though single readings can be large; an effect the other way counts as inactive or inconclusive. Potency is read from the fitted curve at half-maximal effect.

SMILES | HP1b binding inh | Sfp inh | G9a block | JMJD2A Tudor inh | BAZ2B block | L3MBTL1 block
NC(=O)c1c(NC(=O)Cc2ccccc2)sc2c1CCN(Cc1ccccc1)C2 | 46% | 2% | -7% | 3% | -1% | 5%
Cc1cc([N+](=O)[O-])nn1CC(=O)N/N=C/c1ccccc1Br | 9% | 16% | 6% | -11% | -8% | -7%
COc1ccc2c(c1)O[C@H](c1ccc3c(c1)OCO3)[C@@H](OC(=O)Nc1ccc(C)c(Br)c1)C2=O | x | -2% | x | x | x | x
O=C(O)c1ccccc1-c1noc(-c2ccccc2F)n1 | x | x | -17%[12.7 µM] | x | 2% | 18%
Cn1c(=O)c(Nc2ccc(O)cc2)c2c3c(cccc31)C(=O)c1ccccc1-2 | 18µM* | -17% | 13µM* | 7.9µM* | 6.3µM* | 25µM*
CCOc1ccc(C2C(C(=O)c3ccco3)=C(O)C(=O)N2CCN2CCOCC2)cc1OCC (stereo not given) | 23% | -7% | 40µM* | -16% | -20%[57.1 µM] | x
N#CC1=C(c2ccc(-c3ccccc3)cc2)COC1=O | -22% | 17% | 11µM* | -15%[11.4 µM] | -26% | 7%
COc1ccc(N2CCN(CC(=O)Nc3cccc(S(=O)(=O)N4CCOCC4)c3)CC2)cc1 | -65% | -9% | 14µM* | 7.9µM* | 35µM* | -6%
COc1ccccc1C(C)NC(=O)c1cc(=O)[nH]c2ccccc12 (stereo not given) | 36% | 6% | -40% | -13% | u | x
CC(C)(C)SCCNS(=O)(=O)c1ccc(Cl)cc1 | -14% | 9% | 36%[12.7 µM] | 18µM* | -1% | 5%
O=C(c1ccccc1)N1CCN(C(=O)c2ccc([N+](=O)[O-])cc2)CC1 | 29% | 6% | 0%[59 µM] | 3% | -4% | 3%
COc1ccc(-c2nc(-c3ccccc3)oc2Nc2c(C)cccc2C)cc1 | x | -17% | x | x | x | x
O=C(Nc1ccc(Cl)cc1)C(Cl)C(=O)c1ccccc1 (stereo not given) | 2% | 28µM* | 11µM* | -14% | -6% | x
O=C(NCCCN1CCCCC1)c1sc2ncccc2c1-n1cccc1 | 4%[57 µM] | x | -2%[59 µM] | -23% | -13% | x
O=C(CSc1ncccn1)Nc1ccc(Cl)c(S(=O)(=O)N2CCOCC2)c1 | 26% | x | x | -7% | x | -4%
NC(CCC(=O)NCS(=O)(=O)O)C(=O)O (stereo not given) | x | 50µM* | 26%[12.7 µM] | x | x | x
CN(C)CCN(C(=O)c1ccco1)c1nc2cc3c(cc2s1)OCCO3 | 25% | 1% | x | -10% | -24% | x
CCc1cccc2c(-c3csc(=NC)n3C)c[nH]c12 | 2% | -16% | 50µM* | -31% | -31% | -1%
COc1ccc(OC)c(CNCCNC(=O)c2ccco2)c1 | x | -29% | u | x | 56µM* | x
c1ccc(CNCCCn2cnc3c(OCc4ccccc4)ncnc32)cc1 | 17% | x | x | -16% | x | x
COc1cccc(N=Cc2c(O)c3ccccc3oc2=O)c1 | -3% | -7% | x | -24% | -6% | x
CC(C)(C)c1ccc(OC(=O)Nc2ccc(O)c(C(=O)O)c2)cc1 | 17% | 50µM* | u | -29% | u | x
O=C(CCN1C(=O)/C(=C\c2ccc(F)cc2)SC1=S)Nc1ccccc1 | -23% | 11% | 2% | -9% | 9% | x
CC(=O)Nc1ccc(C(=O)N/N=C/c2ccccc2OCc2ccccc2)cc1 | -24% | 16% | 4% | u | -16% | 4%
N#C/C(=C\c1ccncc1)c1nc2ccccc2o1 | 1% | u | u | -23% | -17% | 6%
SMILES | HP1b binding inh | Sfp inh | G9a block | JMJD2A Tudor inh | BAZ2B block | L3MBTL1 block
c1ccc(CCNCCOc2ccccc2)cc1 | -21% | -26% | 10µM* | 2.8µM* | u | -4%
O=C(CCCN1CCN2CCCC2C1)c1ccc(F)cc1 (stereo not given) | x | -5% | -50%[12.7 µM] | x | x | x
CCN1CCN(c2cc(C)c3cc(NC(=S)N4CCCC(C)C4)ccc3n2)CC1 (stereo not given) | -22% | 8% | 45µM* | u | -29% | x
NC1=NN=C(N2N=C(c3ccco3)CC2(O)C(F)(F)F)n2ncnc2C1 (stereo not given) | 17% | 14% | -40% | -30% | 79µM* | -16%
Clc1ccc(-c2nc3cnccn3c2Nc2ccc3c(c2)OCO3)cc1 | u | -6% | 16µM* | 50µM* | 45µM* | -29%
Cc1cc(Cl)c(C(=O)Nc2cccc(C(F)(F)F)c2)c(C)n1 | 10% | u | 45µM* | u | u | 1%
COc1ccc(S(=O)(=O)Nc2ccc3c(c2)OCO3)cc1OC | 7% | -8% | 50µM* | -23% | -5% | -10%
Cc1ccccc1S(=O)Cc1ccc(C(=O)NCCN2CCOCC2)o1 (stereo not given) | 62% | 19% | 45% | -3% | -5% | x
CCc1cc2c(nc1CC)CCN(CC/C(C)=N/OC[C@@H](O)COCc1ccco1)C2 | x | 1% | x | x | x | x
Cc1ccc(N(CCC#N)C(=O)COC(=O)C2CCN(S(=O)(=O)c3ccc(C)c(C)c3)CC2)cc1 | 34% | x | 45µM* | -3% | -32% | 3%
C/C(CCC(C)C)=N\Nc1cc(C)c2ccccc2n1 | -4% | 28µM* | u | u | x | u
CC[C@]12c3[nH]c4ccc(OC)cc4c3CCN1C(=O)C(CC(=O)NCc1ccc(OC)c(OC)c1)C[C@@H]2C(=O)N1CCN(C(=O)C2CC2)CC1 (stereo not given in full) | 12% | x | x | -35% | x | -8%
O=C(O)C1CCC(C(=O)O)O1 (stereo not given) | -11%[57 µM] | x | x | 45µM* | x | x
CC(C)(C)[C@@H]1COC(=O)[C@H](Cc2ccc(F)cc2)CC/C=C\C[C@@H](CC(=O)NCCO)C(=O)N1 | 18% | x | x | -16% | x | 0%
CCc1ccc2[nH]c(C(=O)Nc3ccc(Br)c(C)n3)cc2c1 | 36% | 2% | 45µM* | -25% | -20% | x
Cc1c(C)c2c(c(C)c1O)CCC(C)(C(=O)O)O2 (stereo not given) | 19% | x | 14µM* | -2% | 5% | -11%
COc1ccc(/C=C/C(=O)N/C(=C\c2ccco2)C(=O)NCCc2nc3ccccc3[nH]2)cc1 | -11% | u | 45µM* | u | u | -7%
O=C(COc1ccccc1Cl)Nc1cc(NC(=O)COc2ccccc2Cl)cc(C(=O)O)c1 | 28% | -4% | 1% | -17% | 50µM* | -5%
Cc1ccccc1NC(=S)N/N=C/C(C)c1ccccc1 (stereo not given) | 40% | -13% | 22µM* | u | -26% | 18%
CC1CN(CC(=O)Nc2cc(S(=O)(=O)N3CCCC3)ccc2Cl)CC(C)O1 (stereo not given) | 15%[57 µM] | 9% | 4% | -7% | x | 2%
COc1ccc(-c2[nH]c(-c3ccccc3)nc2SCC(=O)NC2CCCC2)cc1 | u | -1% | -48%[59 µM] | u | u | -8%
CC(C)N(C)Cc1nnnn1CC(=O)NCCc1cccc(C(F)(F)F)c1 | 34% | 1% | 10% | -16% | -12% | -3%
CCn1c(SCC(=O)Nc2cc(NC(C)=O)ccc2OC)nnc1-c1ccccn1 | 19% | 11% | -8%[59 µM] | 50µM* | u | -2%
CC(NC(=O)Cc1ccc(S(=O)(=O)N2CCOCC2)s1)c1ccc(Br)cc1 (stereo not given) | 12% | x | x | -19% | x | x
Cc1nc2n(c(=O)c1CCN1CCC(c3noc4cc(F)ccc34)CC1)CCCC2O (stereo not given) | x | x | 30µM* | x | x | x
